PubChem BioAssay AID1159580 (chemical genetic matrix, 2015)
The campaign covered roughly 5,500 compounds. About 2,000 (36%) were called active. Inconclusive results (about 18%) are left out. No stated cut-off is given here; in the data, active means normalized growth mostly below about 0.91 (no sharp cut-off); inconclusive means no clear call, values can overlap the other calls; inactive means mostly above about 0.92. The list shows a part of the results.

Experiment: chemical genetic growth profiling, strain panel (AID 1159580);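 further: tested at 20 µM; growth read once vehicle control cultures reached saturation at 30 °C; 1 = growth at the plate median or of vehicle wells; lower values mean less growth of the strain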
Conditions: S. cerevisiae deletion strains, growth OD

Measured: normalized growth

COC(=O)c1cc2c(cn1)[nH]c1ccccc12
inactive: locus YAL040C, strain CLN3, active compounds read low 0.978 | locus YCL061C, strain MRC1 (second series), active compounds read low 1 | locus YDR150W, strain NUM1, active compounds read low 0.999 | locus YDR363W, strain ESC2, active compounds read low 0.996 | locus YER002W, strain NOP16, active compounds read low 0.986 | locus YMR263W, strain SAP30, active compounds read low 1 | locus YMR307W, strain GAS1, active compounds read low 0.998 | locus YNL153C, strain GIM3, active compounds read low 0.995 | locus YNL175C, strain NOP13, active compounds read low 0.988 | locus YNL197C, strain WHI3, active compounds read low 0.993 | locus YNL224C, strain SQS1, active compounds read low 0.981 | locus YNL322C, strain KRE1, active compounds read low 1.01 | locus YOR083W, strain WHI5 (second series), active compounds read low 0.96 | locus YPL241C, strain CIN2, active compounds read low 1
